Screening results (PubChem BioAssay)
Shown are actives, neighbours in structure and some others; about 2.1% of the full set was active somewhere.
aSyn yeast inh: inhibitors of alpha-synuclein toxicity in yeast | 0.14% of 370,000 active | Yeast expressing alpha-synuclein, growth rescue, BacTiter-Glo, 24 h | Potency, µM (titrated, usually from 46.1 µM), for inactives: at the highest dose growth rescue (activation), most hits filed as activators | AID 652106; note: % of control where 0% means no effect; nearly all actives have a fitted effect of over 65% in size
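Rescue of yeast growth: cells expressing toxic alpha-synuclein, induced in galactose at OD600 0.02, incubated with compound 24 h at 30 C. ATP luminescence quantified growth; inhibitors of toxicity appear as activators.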
TDP-43 yeast inh: inhibitors of TDP-43 toxicity in yeast. TDP-43 expressing yeast growth rescue, BacTiter-Glo, 24 h. Potency, µM (titrated, usually from 46.1 µM), without a hit: top-dose growth rescue (activation), actives largely listed as activators. 1.8% of 410,000 active; note: % of control where 0% means no effect; nearly all actives have a fitted effect of over 50% in size
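Growth rescue of TDP-43-toxic yeast measured as ATP luminescence (BacTiter-Glo). Cells grown to mid-log in raffinose, induced in galactose at OD600=0.02, exposed to compound 24 hr at 30 deg C.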
Abeta rescue: A-beta toxicity reversal in yeast. yeast expressing A-beta42, growth rescue, OD600, 48 h; response scale: 0% DMSO, 100% iron-clioquinol control. Potency, µM (series often up to 46.1 µM), hits mostly activators. 0.063% of 410,000 active. AID 1347071; note: nearly all actives have a fitted effect of over 55% in size
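Yeast growth medium received pinned compounds, then yeast cells expressing toxic A-beta were added; plates incubated at 30 C for 48 hr. Growth read as absorbance at 600 nm, normalized to DMSO and equimolar FeCl3 plus clioquinol controls.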
FUS suppressor: rescues growth of FUS-expressing yeast. 0.24% of 390,000 active. S. cerevisiae FUS-expressing, growth rescue, OD600, 24 h. Potency, µM (titrated, usually from 76.6 µM), most hits filed as activators;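 note: plate controls were DMSO vehicle for no effect and reference control for full effect; nearly all actives have a fitted effect of over 55% in size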
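Galactose (2%) drives FUS expression in yeast precultured in raffinose; seeding density OD 0.005. Test compounds incubated 24hr at 30C and 99% humidity before absorbance at 600 nm was measured.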
Starred values were filed as active, the others as inactive; [ ] = another dose, or the depositor's remark. Calls come from the whole dose curve; as a rule, active = well fitted curve in the direction sought with a large enough effect; inconclusive = small, poorly fitted or top-dose-only effect, or another doubt; inactive = no such curve, though single readings can be large; an effect the other way counts as inactive or inconclusive. Potency is the fitted concentration of half-maximal effect.

Results for CCS(=O)(=O)c1ccc2c(c1)N(S(=O)(=O)c1ccc(C)cc1)CC(C(=O)O)O2 (stereo unspecified) ?
aSyn yeast inh: -5.5%; TDP-43 yeast inh: 0.0%; Abeta rescue: inactive; FUS suppressor: inactive

How did Cn1ccc2c(-c3ccc(C(=O)O)cc3)cc3c(c21)C1CCC3C1 (stereo unspecified) do in these assays?
aSyn yeast inh: -1.9%; TDP-43 yeast inh: 28.2µM*; Abeta rescue: inactive; FUS suppressor: inactive

Results for COc1ccc(/C=N/NC(=O)Cc2csc(Nc3cccc(C(F)(F)F)c3)n2)cc1C ?
aSyn yeast inh: 6.5%; TDP-43 yeast inh: 12.6%; Abeta rescue: inactive; FUS suppressor: inactive

What do the screens show for `O=C(CSc1nncs1)NCc1ccc2c(c1)OCO2`?
aSyn yeast inh: -0.7%; TDP-43 yeast inh: 12.6µM*; Abeta rescue: inactive; FUS suppressor: inactive

Results for CCOC(=O)c1cn2nc(SCc3ccccc3)nc2nc1C ?
aSyn yeast inh: 1.1%; TDP-43 yeast inh: 15.8µM*; Abeta rescue: inactive; FUS suppressor: inactive

Results for O=C1C=C(c2ccc(-c3ccccc3)cc2)C[C@@H](c2ccc3c(c2)OCO3)C1 ?
aSyn yeast inh: 1.3%; TDP-43 yeast inh: 11.9%; Abeta rescue: inactive; FUS suppressor: inactive

How did CC1(C)CC(=O)C2=C(C1)NC(=O)NC2c1ccccc1Cl (stereo unspecified) do in these assays?
aSyn yeast inh: -4.3%; TDP-43 yeast inh: -4.8%; Abeta rescue: inactive; FUS suppressor: inactive

Results for CCOc1ccc(N2CC(C(=O)NNC(=O)c3ccc(F)cc3)CC2=O)cc1 (stereo unspecified) ?
aSyn yeast inh: 6.7%; TDP-43 yeast inh: 8.5%; Abeta rescue: inactive; FUS suppressor: inactive

How did CC1(C(=O)NS(=O)(=O)c2cccc(C#N)c2)CCN1C(=O)C1(c2ccc(Cl)cc2)CCC1 (stereo unspecified) do in these assays?
aSyn yeast inh: 28.2µM*; TDP-43 yeast inh: 8.2%; Abeta rescue: inactive; FUS suppressor: inactive

What do the screens show for `COc1ccc(-c2ccc(C(=O)N3CCN(C)CC3)c3occc23)c(C)c1`?
aSyn yeast inh: -1.3%; TDP-43 yeast inh: 3.9%; Abeta rescue: inactive; FUS suppressor: inactive

Results for CC(C)c1nc(SCC(=O)N2CCCC2)c2c(=O)n(C)c(=O)n(C)c2n1 ?
aSyn yeast inh: 3.55µM*; TDP-43 yeast inh: -26.0%; Abeta rescue: inactive; FUS suppressor: inactive

What do the screens show for `Cc1ccc(Nc2nc(-c3sc(C)nc3C)cs2)cc1`?
aSyn yeast inh: -2.5%; TDP-43 yeast inh: 20µM*; Abeta rescue: inactive; FUS suppressor: inactive

What do the screens show for `COc1ccc(-c2csc(NC(=O)C3COc4ccccc4O3)n2)cc1OC` (stereo unspecified)?
aSyn yeast inh: -20.8%; TDP-43 yeast inh: 35.5µM*; Abeta rescue: inactive; FUS suppressor: inactive

What do the screens show for `COc1ccc(OC)c(Nc2ncnc3sccc23)c1`?
aSyn yeast inh: -0.4%; TDP-43 yeast inh: 14.4%; Abeta rescue: inactive; FUS suppressor: inactive

Results for CCOc1ccc(CNC(=O)c2ccc(Sc3ccc(C)cc3)c(NC(C)=O)c2)cc1OC ?
aSyn yeast inh: 4.8%; TDP-43 yeast inh: inconclusive; Abeta rescue: inactive; FUS suppressor: inconclusive

What do the screens show for `Cc1ccc(CN(C)C(=O)COC(=O)CSc2ccc([N+](=O)[O-])cc2)cc1`?
aSyn yeast inh: -11.7%; TDP-43 yeast inh: 12.4%; Abeta rescue: inactive; FUS suppressor: inactive

How did CC[n+]1ccc(C)c2cc(P(=O)(c3ccccc3)c3ccccc3)ccc21 do in these assays?
aSyn yeast inh: -3.7%; TDP-43 yeast inh: -27.7%; Abeta rescue: inactive; FUS suppressor: inactive

Results for OCCN(CCO)c1nc2ccccc2[nH]1 ?
aSyn yeast inh: 2.5%; TDP-43 yeast inh: -0.5%; Abeta rescue: inactive; FUS suppressor: inactive

How did CC(=O)Oc1ccc(-c2csc(Nc3ccc(Cl)cn3)n2)cc1 do in these assays?
aSyn yeast inh: -13.0%; TDP-43 yeast inh: 12.6µM*; Abeta rescue: inactive; FUS suppressor: inactive

What do the screens show for `O=C(OCc1ccc([N+](=O)[O-])cc1)C1CCN(S(=O)(=O)c2ccccc2)CC1`?
aSyn yeast inh: 0.2%; TDP-43 yeast inh: 10µM*; Abeta rescue: inactive; FUS suppressor: inactive

How did O=C(Oc1ccc(C(=S)N2CCOCC2)cc1)c1cc([N+](=O)[O-])cc([N+](=O)[O-])c1 do in these assays?
aSyn yeast inh: 2.3%; TDP-43 yeast inh: -9.3%; Abeta rescue: inactive; FUS suppressor: inactive
